From PubChem BioAssay
TDP1 cell CPT – qHTS for Inhibitors of human tyrosyl-DNA phosphodiesterase 1 (TDP1): qHTS in cells in presence of CPT. chicken DT40 Tdp1-/-;hTDP1 cells + 20 nM CPT, ATP luminescence, 48 h. 12% of 420,000 active. Potency, µM (highest dose often 46.2 µM), for the others: at the top dose activity change, negative = growth inhibition, most hits filed as inhibitors; further: potency means the concentration at half of the fitted maximal effect; nearly all actives have a fitted effect of over 55% in size
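Chicken DT40 Tdp1-/- cells stably complemented with human TDP1 were seeded at 400 cells/well in medium containing 20 nM camptothecin, exposed to pin-transferred compounds, and grown at 37 °C for at least 48 hr. Viability was read as ATP luminescence.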
TDP1 cell noCPT – qHTS for Inhibitors of human tyrosyl-DNA phosphodiesterase 1 (TDP1): qHTS in cells in absence of CPT | AID 686978, 2013 | Potency, µM (series often up to 46.2 µM), without a hit: at the highest dose activity change, negative = growth inhibition, most hits filed as inhibitors | DT40 Tdp1-/- hTDP1 cells, no CPT, ATP luminescence, 48 h | 15% of 420,000 active; further: potency means the concentration at half of the fitted maximal effect; nearly all actives have a fitted effect of over 55% in size
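Readout: luminescence from CellTiter-Glo after 30 min in the dark at RT. Cells: DT40 Tdp1-/- with stable hTDP1, 400/well. Exposure: compounds alone, ≥48 hr, 37 °C.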
CtBP-E1A inh – qHTS Assay for Inhibitors of the CtBP/E1A Interaction; CtBP / adenovirus E1A interaction (AlphaScreen); AlphaScreen GST-E1A/His-CtBP binding, 1536-well; active compounds read low; activity change, % (no concentration beside the values); 0.49% of 340,000 active; AID 651724, 2012; in the data active means activity change below about -65%; inconclusive means mostly about -30% to -63%
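AlphaScreen with 125 nM GST-E1A and 125 nM His-CtBP (5X stocks) in Tris pH 8.0, 300 mM NaCl, BSA, Tween 20, TCEP. Compounds preincubated 2 h at 37 deg C, then glutathione donor/nickel acceptor beads added for 1 h at 37 deg C in dark.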
IL1B secr inh – qHTS for Inhibitors of Inflammasome Signaling: IL-1-beta AlphaLISA Primary Screen. THP-1 LPS/ATP IL-1B secretion, AlphaLISA, 16 h; active compounds read low. activity change, % at 57.5 µM. 4.7% of 360,000 active. AID 743279, 2014; in the data active means activity change below about -50%; inconclusive means mostly about -30% to -49%
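THP-1 cells pretreated 1 hr with compounds (up to 57.5 uM final), then stimulated with LPS (250 ng/mL final) plus ATP (1.25 mM final); secreted IL-1B measured by AlphaLISA after 16 hr, decreased signal indicating inhibition.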
Six1-Eya2 inh – qHTS Assay for Inhibitors of the Six1/Eya2 Interaction; Homeobox protein SIX1 (Homo sapiens) + Protein phosphatase EYA2 (Homo sapiens), …; AlphaScreen GST-Six1/His-Eya2 binding, biochemical; active compounds read low; activity change, % (test concentration not listed); 0.56% of 360,000 active; AID 651725, 2012; in the data active means activity change below about -65%; inconclusive means mostly about -30% to -63%
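GST-Six1 + His-Eya2 (5X stock: 250/500 nM); Tris pH 8.0, 300 mM NaCl, 0.05% BSA, 0.02% Tween 20; GSH donor/Ni acceptor beads; 1 h 37 °C dark; AlphaScreen readout.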
TDP1 inh – qHTS Assay for Inhibitors of Tyrosyl-DNA Phosphodiesterase (TDP1). Tyrosyl-DNA phosphodiesterase 1 (Homo sapiens), Q9NUW8. recombinant TDP1, AlphaScreen DNA substrate cleavage. Potency, µM (highest dose often 130 µM), for the others: at the top dose activity change, negative = inhibition, most hits filed as inhibitors. 0.28% of 350,000 active; further: potency means the concentration at half of the fitted maximal effect; nearly all actives have a fitted effect of over 40% in size
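Recombinant E. coli-expressed Tdp1 (1 nM) preincubated with compound 15 min at RT, then 5'-biotin/3'-phosphotyrosine-FITC DNA substrate (15 nM) added for 5 min. AlphaScreen beads (10 ug/ml) added, 10 min RT; tyrosine-FITC cleavage read as signal loss.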
An asterisk follows results filed as active; i = inactive; ? = inconclusive; . = no result given; [ ] = another dose, or the depositor's remark. Only some compounds are listed: those with a hit (about 18% of all), similar ones and a draw of the others. Unless noted, the call rests on the fitted dose curve; in most records, active means well fitted curve in the direction sought with a large enough effect; inconclusive means small, poorly fitted or top-dose-only effect, or another doubt; inactive means no such curve, though single readings can be large; an effect the other way counts as inactive or inconclusive. On the % scale 0 is the no-effect control and ±100 the full control effect.

SMILES | TDP1 cell CPT | TDP1 cell noCPT | CtBP-E1A inh | IL1B secr inh | Six1-Eya2 inh | TDP1 inh
Cc1cc(NC(=O)COc2ccc3oc4ccccc4c3c2)no1 | ? | 20.6µM* | -0.1 | 22.9 | -8.1 | 6.2%
CCN(CC)c1ccc(/C=N/Nc2nn[nH]n2)cc1 | ? | 11.6µM* | . | 7.9 | -1.1 | .
Cc1ccc(S(=O)(=O)Nc2cccc3c2O[C@H](CN(C)C(=O)Nc2cccc4ccccc24)[C@H](C)CN([C@H](C)CO)C3=O)cc1 | 20.6µM* | 20.6µM* | -1.2 | ? | -9.2 | 1.7%
COC(=O)COc1ccc(C2NC(=O)NC(c3ccccc3)=C2C(C)=O)cc1Br (stereo not drawn) | 1.6% | 0.5% | 3.6 | -71.2* | 1.2 | 8.3%
NNC(=S)Nc1ccc(C(F)(F)F)cc1Cl | ? | -10.8% | 7.0 | 20.9 | -1.4 | 1.3%
Cn1cc(-c2cc3n(n2)CCC(=O)N3CCCC(=O)Nc2ccccc2F)c2ccccc21 | ? | 23.1µM* | . | . | . | 7.7%
Cc1ccc(-c2noc(C3CCCN(C(=O)c4cccc(F)c4)C3)n2)cc1 (stereo not drawn) | ? | 29.1µM* | . | -4.9 | -2.7 | 4.6%
CCOC(=O)c1sc2nc(C)cc(C)c2c1N | -0.3% | -11.5% | -14.5 | 0.5 | 6.0 | 7.8%
CCOc1ccccc1NC(=O)C(NCC1CCCCC1)c1ccccc1 (stereo not drawn) | ? | -82.4% | . | 50.7 | 7.8 | -5.4%
COc1ccc(-c2nc(S(=O)(=O)c3ccccc3)c(N3CCCC3)o2)cc1 | -0.7% | -4.7% | 12.8 | 5.3 | 9.3 | .
COc1ccc(CC(=O)N(Cc2ccccc2)c2ccccc2)cc1S(=O)(=O)N1CCOCC1 | 16.4µM* | 14.6µM* | -7.5 | i | 0.8 | 1.2%
Clc1ccc(OCc2nc(-c3ccccn3)n[nH]2)cc1 | ? | ? | -94.3* | 58.3 | -92.1* | 8.7%
COCCCNC(=O)/C(C#N)=C/c1c(N2CCN(C)CC2)nc2c(C)cccn2c1=O | 8.9% | 3.1% | 11.9 | 32.3 | -2.8 | .
C=CC[C@@H](CC(=O)N(CCO)Cc1ccccc1)C(=O)N[C@H](COC(=O)[C@@H](CC=C)CC(=O)OC(C)(C)C)C(C)(C)C | ? | ? | 2.2 | -58.3* | 3.0 | -0.2%
CCCCCCCCN1C(=O)[C@H](CC(=O)NCc2ccc(C)o2)C[C@@]2(C(=O)OCC)CCC=C12 | ? | 16.4µM* | 2.8 | . | -5.1 | .
COc1ccc(C2CC(=O)Oc3ccc(O)cc32)cc1 (stereo not drawn) | . | . | . | . | . | -5.1%[234 µM]
O=C(CNS(=O)(=O)c1ccc(Cl)cc1)NNC(=O)c1cccnc1 | ? | ? | 3.2 | 14.9 | 7.2 | 0.0%
CC(=O)c1ccc(NC(=O)c2ccc([N+](=O)[O-])o2)cc1 | 2.06µM* | 1.84µM* | . | -97.5* | -0.1 | 4.2%
O=C1CC(c2ccccc2)CC(O)=C1C=NCc1ccccc1Cl (stereo not drawn) | 2.31µM* | 2.31µM* | 15.8 | 37.1 | 1.1 | 3.9%
CCc1ccc(CNC(=O)c2ccc3nc(C(C)C)oc3c2)cc1 | ? | ? | . | . | . | -1.8%
